# Laboratory results taken from PubChem BioAssay.
# Calls of active or inactive are those of the source.
# Tests used:
# [1] = small molecules captured by biotinylated probe aFSTL3 – biochemical, small-molecule microarray, fluorescence 635/667, stem cell growth factor project, primary screen (AID 1064); details: higher = more signal;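 further: measures binding of the biotinylated anti-FSTL3 antibody to printed compounds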
# [2] = binders from COS7 lysate, DM2A8 probe, primary screen, torsin A project, cell lysate, small-molecule microarray, fluorescence 635/667 (AID 1065); details: higher = more signal, COS7 lysate expressing mutant human TOR1A
# [3] = small molecules captured by biotinylated probe aFGF2 – biochemical, small-molecule microarray, fluorescence 635/667, stem cell growth factor project, primary screen (AID 1067); details: higher = more signal;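 further: measures binding of biotinylated aFGF2 protein to printed compounds on slides; z-score merges feature fluorescence and signal-to-noise across triplicate slides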
# [4] = small molecules captured by biotinylated probe aFGF10 – biochemical, small-molecule microarray, fluorescence 635/667, stem cell growth factor project, primary screen (AID 1071); details: higher = more signal;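 further: score merges 667 nm spot intensity and signal to noise from triplicate slides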
# [5] = biological target: Neurogenic locus notch homolog protein 2 (Homo sapiens) (UniProt Q04721); assay: small molecules binding Notch2 protein – biochemical, small-molecule microarray, 635 nm fluorescence, stem cell growth factors, primary screen (AID 1073); details: higher = more signal
# [6] = biological target: Pro-neuregulin-1, membrane-bound isoform (Homo sapiens) (UniProt Q02297); assay: small molecules binding neuregulin-1 protein – biochemical, small-molecule microarray, fluorescence 635/667, psychiatric disease protein project, primary screen (AID 1075); details: NRG1 binding, 635 nm fluorescence, higher = more signal;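 further: score combines 667 nm spot fluorescence with signal to noise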
# [7] = system: Neuregulin-1 EGF-like domain; assay: small molecules binding NRG1 EGF domain – biochemical, small-molecule microarray, 635 nm fluorescence, primary screen (AID 1081); details: higher = more signal;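 further: binding of the protein to compounds printed on small-molecule microarray slides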
# [8] = FRG1 expression reporter modulators in myotubes – cell-based, C2C12 myotubes, firefly/Renilla luciferase, luminescence, FRG1 inhibition for FSHD, primary screen (AID 1084); details: FRG1 promoter luciferase, higher = more signal, called active from +8 up or from −8 down
# [9] = small molecules captured by biotinylated probe aFST – biochemical, small-molecule microarray, fluorescence 635/667, stem cell growth factor project, primary screen (AID 1086); details: higher = more signal;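 further: score merges 667 nm fluorescence with signal-to-noise of each printed compound spot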
# [10] = binders of probe aHhip on microarray, primary screen, stem cell growth factor project, biochemical, small-molecule microarray, fluorescence 635/667 (AID 1087); details: higher = more signal;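 further: score merges spot fluorescence at 667nm with spot signal to noise ratio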
# Sequence of Neurogenic locus notch homolog protein 2 (Homo sapiens) (Q04721 whole entry, looked up, canonical isoform): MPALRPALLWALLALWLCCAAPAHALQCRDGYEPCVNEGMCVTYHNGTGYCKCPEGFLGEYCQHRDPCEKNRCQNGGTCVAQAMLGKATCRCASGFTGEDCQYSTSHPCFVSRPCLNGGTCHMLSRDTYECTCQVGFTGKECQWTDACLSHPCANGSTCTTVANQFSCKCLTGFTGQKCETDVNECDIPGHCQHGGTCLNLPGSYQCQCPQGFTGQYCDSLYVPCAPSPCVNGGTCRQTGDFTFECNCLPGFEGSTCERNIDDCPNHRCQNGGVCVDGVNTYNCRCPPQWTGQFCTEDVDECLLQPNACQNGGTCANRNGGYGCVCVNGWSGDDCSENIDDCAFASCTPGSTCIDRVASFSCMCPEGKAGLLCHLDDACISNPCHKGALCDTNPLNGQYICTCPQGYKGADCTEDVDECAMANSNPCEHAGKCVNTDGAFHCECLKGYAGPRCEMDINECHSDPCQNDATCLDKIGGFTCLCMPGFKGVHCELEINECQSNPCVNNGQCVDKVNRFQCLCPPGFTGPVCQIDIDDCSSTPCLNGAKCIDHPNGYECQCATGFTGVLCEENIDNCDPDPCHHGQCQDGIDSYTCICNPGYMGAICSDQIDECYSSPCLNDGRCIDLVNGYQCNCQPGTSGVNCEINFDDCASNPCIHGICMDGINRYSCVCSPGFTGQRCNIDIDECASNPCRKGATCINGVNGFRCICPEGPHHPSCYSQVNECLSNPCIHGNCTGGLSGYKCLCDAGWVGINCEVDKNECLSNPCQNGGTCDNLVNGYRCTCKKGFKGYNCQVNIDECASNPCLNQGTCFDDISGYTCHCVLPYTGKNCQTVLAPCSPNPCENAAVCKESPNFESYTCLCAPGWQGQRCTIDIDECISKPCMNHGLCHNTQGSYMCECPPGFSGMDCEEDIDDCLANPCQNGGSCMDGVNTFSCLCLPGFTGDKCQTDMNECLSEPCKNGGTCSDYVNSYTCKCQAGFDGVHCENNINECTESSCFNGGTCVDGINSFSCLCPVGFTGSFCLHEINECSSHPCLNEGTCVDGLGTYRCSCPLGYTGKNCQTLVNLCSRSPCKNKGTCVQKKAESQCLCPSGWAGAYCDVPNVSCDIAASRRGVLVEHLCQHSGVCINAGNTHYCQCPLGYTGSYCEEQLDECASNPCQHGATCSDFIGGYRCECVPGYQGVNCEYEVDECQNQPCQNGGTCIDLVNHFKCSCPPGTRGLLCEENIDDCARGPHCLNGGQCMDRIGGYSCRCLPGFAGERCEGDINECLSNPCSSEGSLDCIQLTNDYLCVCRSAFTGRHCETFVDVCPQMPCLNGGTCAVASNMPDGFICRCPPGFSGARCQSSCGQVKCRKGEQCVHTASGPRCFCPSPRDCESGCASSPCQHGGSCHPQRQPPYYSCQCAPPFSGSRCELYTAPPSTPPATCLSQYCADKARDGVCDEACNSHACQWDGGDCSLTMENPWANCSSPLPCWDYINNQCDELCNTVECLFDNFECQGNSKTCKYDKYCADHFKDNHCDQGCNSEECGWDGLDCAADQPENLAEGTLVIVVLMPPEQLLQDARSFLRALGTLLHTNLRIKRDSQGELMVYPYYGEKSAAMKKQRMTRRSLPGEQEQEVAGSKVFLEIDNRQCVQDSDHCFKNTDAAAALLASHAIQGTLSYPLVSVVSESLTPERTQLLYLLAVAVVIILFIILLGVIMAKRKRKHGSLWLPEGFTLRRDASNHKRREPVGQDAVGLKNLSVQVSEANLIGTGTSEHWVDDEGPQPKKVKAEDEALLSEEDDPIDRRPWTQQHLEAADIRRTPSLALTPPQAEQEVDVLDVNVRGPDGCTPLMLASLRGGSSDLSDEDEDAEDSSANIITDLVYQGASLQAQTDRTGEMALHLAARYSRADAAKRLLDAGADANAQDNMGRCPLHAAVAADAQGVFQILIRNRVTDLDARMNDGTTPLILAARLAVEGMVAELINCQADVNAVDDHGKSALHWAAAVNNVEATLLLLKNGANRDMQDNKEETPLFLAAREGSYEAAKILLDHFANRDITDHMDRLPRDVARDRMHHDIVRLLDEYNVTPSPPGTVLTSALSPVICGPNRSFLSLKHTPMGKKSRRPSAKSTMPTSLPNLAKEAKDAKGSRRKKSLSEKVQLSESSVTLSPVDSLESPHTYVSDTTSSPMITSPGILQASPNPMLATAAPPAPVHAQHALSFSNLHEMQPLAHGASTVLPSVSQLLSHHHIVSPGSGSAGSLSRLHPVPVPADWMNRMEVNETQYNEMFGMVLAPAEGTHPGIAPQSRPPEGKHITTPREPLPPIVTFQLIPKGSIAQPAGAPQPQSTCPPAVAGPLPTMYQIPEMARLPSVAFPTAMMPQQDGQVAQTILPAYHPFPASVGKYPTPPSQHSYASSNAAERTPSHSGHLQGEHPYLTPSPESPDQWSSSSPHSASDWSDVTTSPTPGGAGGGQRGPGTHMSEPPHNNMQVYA
# Sequence of Pro-neuregulin-1, membrane-bound isoform (Homo sapiens) (Q02297 whole entry, looked up, the tested form may be a part, canonical isoform): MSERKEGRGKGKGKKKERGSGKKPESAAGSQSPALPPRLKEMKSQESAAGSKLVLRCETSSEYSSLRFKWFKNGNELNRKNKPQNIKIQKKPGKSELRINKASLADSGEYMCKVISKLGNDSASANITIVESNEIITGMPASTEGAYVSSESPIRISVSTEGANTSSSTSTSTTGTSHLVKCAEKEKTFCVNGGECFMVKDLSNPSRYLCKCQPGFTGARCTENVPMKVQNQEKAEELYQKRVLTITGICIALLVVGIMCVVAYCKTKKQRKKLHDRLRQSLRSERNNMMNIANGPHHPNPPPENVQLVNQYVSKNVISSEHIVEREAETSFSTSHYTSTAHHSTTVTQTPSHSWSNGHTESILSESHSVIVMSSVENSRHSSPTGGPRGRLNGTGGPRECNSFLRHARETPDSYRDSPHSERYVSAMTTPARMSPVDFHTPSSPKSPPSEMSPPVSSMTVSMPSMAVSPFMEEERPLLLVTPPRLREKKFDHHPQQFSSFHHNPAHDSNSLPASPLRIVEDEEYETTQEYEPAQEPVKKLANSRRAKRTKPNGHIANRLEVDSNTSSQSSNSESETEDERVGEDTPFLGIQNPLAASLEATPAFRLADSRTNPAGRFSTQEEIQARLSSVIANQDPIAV
SMILES,composite z-score [1],composite z-score [2],composite z-score [3],composite z-score [4],composite z-score [5],composite z-score [6],composite z-score [7],z-score [8],composite z-score [9],composite z-score [10]
CCOC(=O)[C@H](Cc1ccccc1)NC(=O)CCC1CC(OC(=O)NCc2cccc3ccccc23)CC2(CCCC(COC(=O)NCC3CCCCC3)O2)O1 (stereo not given in full),-0.421,0.979,-0.154,0.183,0.595,0.619,0.994,0.0184 (inactive),0.253,0.102
CC(C)CON=C1C[C@@H](O)[C@@H](O)[C@@H]2[C@@H]3C(=O)N(C(C)(C)C)C(=O)[C@@H]3CC[C@@H]12,-0.7,2.77,-0.243,-0.541,-0.483,-0.517,0.694,0.0071 (inactive),-0.0117,-0.303
CCOC(=O)[C@H](Cc1ccccc1)NC(=O)CCC1CC(OC(=O)NCc2cccc3ccccc23)CC2(CCCC(COC(=O)NCc3ccc4c(c3)OCO4)O2)O1 (stereo not given in full),-0.341,-0.261,-0.0391,0.694,0.305,0.188,1.07,1.4 (inactive),0.0918,-0.134
COc1ccc(OC[C@@H](CO)OC)cc1,-0.306,0.415,-0.0512,0.3,0.0354,-0.156,-0.0824,0.759 (inactive),0.0746,-0.0994
COc1cccc([C@H]2Oc3ccc(OC)cc3C(=NO[C@@H](C)c3cc(-c4c(C)cc(C)cc4C)no3)[C@@H]2O)c1,2.15,-0.187,-0.238,-1.44,-2.2,-0.144,-0.393,-3.59 (inactive),-0.391,-0.45
Cc1ccc2[nH]c3nc(CCCn4ccnc4-c4ccccc4)nnc3c2c1,-0.172,0.616,-0.119,0.247,1.63,0.742,1.12,0.921 (inactive),0.26,0.0274
CC(C)=NO[C@H](C)c1cn([C@@H]2COC[C@H]2O)nn1,-0.517,-0.276,-0.163,0.517,0.712,0.0493,0.305,-0.807 (inactive),0.362,-0.0618
O=C1[C@H]2[C@H]3[C@H](O)[C@H](O)CC(=NO[C@@H]4O[C@H](CO)[C@@H](O)[C@H](O)[C@H]4O)[C@H]3CC[C@H]2C(=O)N1c1ccc(F)cc1F,0.552,0.75,0.0159,0.265,0.51,-0.557,-0.977,0.404 (inactive),0.437,-0.0296
Cc1cc2c(nc1C)CCCCN2CC(O)CN1CCCc2nc(-c3ccc(Br)cc3)ccc21 (stereo not given),-0.193,0.514,-0.019,0.673,0.513,0.548,1.02,2.29 (inactive),0.5,-0.146
C[C@@H]1CC[C@H]2C(=O)OC(Cc3ccccc3)CN2[C@H]1c1ccc(Br)cc1 (stereo not given in full),-0.438,-0.441,-0.156,0.578,-0.125,0.485,1.01,-0.156 (inactive),-0.103,0.0373
CC(C)=CCCC(C)=CCON=C1C[C@@H](O)[C@@H](O)[C@@H]2[C@@H]3C(=O)N(C4CCCCC4)C(=O)[C@@H]3CC[C@H]12,-0.317,0.396,-0.0725,0.548,0.535,0.475,0.255,0.0864 (inactive),0.53,0.408
CCOC(=O)CCN1C(=O)[C@H]2[C@@H]3C(=CC[C@H]2C1=O)C(=O)[C@H]1O[C@H]1[C@H]3O,-0.128,-0.42,-0.137,-0.199,-0.582,-0.426,0.503,-2.91 (inactive),-0.481,-0.137
CC=CC1=C(CO)[C@H](O)[C@H]2O[C@H]2[C@@H]1O,-0.267,0.112,-0.0425,0.192,0.486,-0.356,0.592,0.746 (inactive),0.133,0.154
CCc1cc2c(nc1CC)CCN(CCC(C)=NO[C@@H]1O[C@H](COC(C)=O)[C@@H](OC(C)=O)[C@H](OC(C)=O)[C@H]1OC(C)=O)C2,-0.191,0.905,0.0333,0.928,0.839,0.408,0.996,1.05 (inactive),0.365,-0.0994
CCN1C(=O)[C@H]2[C@H]3[C@H](O)[C@H](O)CC(=NOCC=C(C)CCC=C(C)C)[C@@H]3CC[C@H]2C1=O,-0.524,1.36,-0.146,0.483,0.2,-0.0702,0.91,0.256 (inactive),0.774,-0.0994
CCOC(=O)CCN1C(=O)[C@H]2[C@H]3[C@H](O)[C@H](O)CC(=NO[C@@H]4O[C@H](CO)[C@@H](O)[C@H](O)[C@H]4O)[C@@H]3CC[C@H]2C1=O,-0.512,1.86,-0.129,1.04,1.31,0.254,1.14,-0.389 (inactive),0.675,-0.0296
CON=C(C)CCC(=O)OC[C@H]1O[C@H](C#Cc2ccccc2)C=C[C@@H]1Oc1ccc(C)cc1,-0.453,-0.172,-0.0563,0.33,-0.598,0.108,0.394,-0.127 (inactive),0.423,0.0854
CC(=O)OC[C@H]1O[C@H](CCON=C(C)CCN2CCCc3nc(C)c(C)cc32)C=C[C@@H]1OC(C)=O,-0.293,0.704,-0.0454,0.72,1.19,0.237,1.1,0.523 (inactive),0.522,0.0722
